# In PubChem BioAssay AID463173 (ICCB-Longwood Screening Facility, Harvard Medical School, 2010):
# Screen size: about 52,000 compounds; about 4,300 (8.3%) were called active. Rule as the data show it: active = survival mostly below about 52% (no sharp cut-off); inactive = mostly above about 56%. Shown is part of a subset that was picked to be rich in actives.
# System: DeltatarO mutant
# Assay: S. aureus survival, RN4220 and DeltatarO strains – OD600, teichoic acid synthesis inhibitors, primary screen (AID 463173)
# Details: S. aureus RN4220 wild type/DeltatarO growth, OD600, 18 h, hits give low values, screened at 18.75 µg/mL (by protocol)
row,SMILES,survival
1,Cc1ccc(N2C(=O)CS(=O)(=O)C23C(=O)N(Cc2ccccc2F)c2ccccc23)cc1Cl (stereo unspecified),60% (inactive)
2,CCOCCCN(Cc1ccco1)S(=O)(=O)c1cc2c(cc1C)NC(=O)CO2,64% (inactive)
3,CCc1nc(-c2cc(S(=O)(=O)N3CCN(c4ccc(F)cc4)CC3)ccc2OC)no1,49% (inactive)
4,COc1ccc(OCc2nc3ccccc3n2C(C)C)cc1,88% (inactive)
5,CC1=C(C(=O)OC2CCCCCC2)C(c2c(Cl)cccc2Cl)CC(=O)N1 (stereo unspecified),32% (active)
6,Nc1c(S(=O)(=O)Cc2ccccc2)sc2nc3c(cc12)CCCC3,49% (inactive)
7,Cn1c(=O)c2c(nc(N3CCOCC3)n2Cc2ccc(Br)cc2)n(C)c1=O,43% (active)
8,Cc1ccc(-c2[nH]c3c(c2-c2c(-n4cccc4)n(C)c(=O)[nH]c2=O)c(=O)[nH]c(=O)n3C)cc1,65% (inactive)
9,Cn1nc(C(=O)N2CCN(c3ccccc3)CC2)c2c1-c1ccccc1S(=O)(=O)C2,51% (inactive)
10,O=C(Nc1nnc(S(=O)(=O)N2CCc3ccccc32)s1)c1cccc(Cl)c1,1% (active)
11,Cc1cc(Nc2ccc(Br)cc2)n2nc(-c3ccccc3C)nc2n1,27% (active)
12,Cc1ccc(Cn2c(SCC(=O)NCc3ccccc3)nc3ccsc3c2=O)cc1,92% (inactive)
13,CCc1ccc(OCC(=O)Nc2ccc3c(c2)c2ccccc2n3CC)cc1,51% (inactive)
14,COc1ccc(NC(=O)c2ccc3oc(=O)c(S(=O)(=O)c4ccc(C)cc4)cc3c2)cc1OC,90% (inactive)
15,CCOc1ccc(OCC)c(NC(=O)c2cnn(-c3ccc(F)cc3)c2-n2cccc2)c1,80% (inactive)
16,Cc1cccc(NC(=O)Cn2c(=O)sc3ccccc32)c1,109% (inactive)
17,CNS(=O)(=O)c1cn(CC(=O)N2CCN(c3ccccc3F)CC2)cc1S(=O)(=O)NC,71% (inactive)
18,CC1(C)OC(c2ccccc2)CC1=O (stereo unspecified),110% (inactive)
19,COc1ccccc1NC(=O)c1sc2ncn(Cc3ccccc3Cl)c(=O)c2c1C,99% (inactive)
20,CCC(Cc1ccccc1)NC(=O)CN1C(=O)COc2ccc(S(=O)(=O)N3CCCCCC3)cc21 (stereo unspecified),113% (inactive)
21,Cc1cccc(NC(=O)CSc2cn(CC(=O)N3CCCC3)c3ccccc23)c1C,99% (inactive)
22,COc1ccc(-n2c(-c3ccco3)nc3c(cnn3-c3ccc(C)cc3)c2=O)cc1,73% (inactive)
23,CCc1c(C)nc2cc(-c3cc(OC)cc(OC)c3)nn2c1NCCCN(CC)CC,113% (inactive)

row,SMILES,survival
1,Cc1ccc(NC(=O)COc2ccc(-c3nn(C)c(=O)c4ccccc34)cc2)cc1,48% (inactive)
2,COc1cccc2[nH]c(C(=O)NCc3ccc4c(c3)CCN4C(=O)c3ccc(F)cc3)cc12,84% (inactive)
3,O=C(Cn1ccn(-c2ccc(F)cc2)c(=O)c1=O)Nc1ccc(F)cc1,60% (inactive)
4,Cc1ccc(C(=O)COC(=O)c2cc(-c3ccc(Cl)cc3)nc3ccccc23)cc1,136% (inactive)
5,COc1ccc(NC(=O)c2oc3c(c2C)-c2nn(Cc4c(F)cccc4Cl)cc2CC3)c(OC)c1,72% (inactive)
6,Cc1ccc2nc(N3CCN(c4cccc(C)c4C)CC3)c3nnnn3c2c1,81% (inactive)
7,Cc1ccc(CNC(=O)Cc2c(C)c3c(cc(C)c4c(C)coc43)oc2=O)cc1,100% (inactive)
8,COC(=O)c1cc2oc3ccccc3c2n1Cc1c(F)cccc1Cl,118% (inactive)
9,CCCSc1ncc(Cl)c(C(=O)Nc2ccc(S(=O)(=O)Nc3ncccn3)cc2)n1,67% (inactive)
10,Cc1ccc(C)c(CN2CCCN(Cc3ccccc3C)S2(=O)=O)c1,87% (inactive)
11,CC1=C(C(=O)Nc2ccc(C)cc2C)C(c2sccc2C)n2ncnc2N1 (stereo unspecified),68% (inactive)
12,O=S(=O)(Nc1ccc(C(F)(F)F)cc1)c1ccc2c(c1)OCCO2,69% (inactive)
13,CC1CCN(S(=O)(=O)c2ccc3c(ccn3CCC(=O)NCc3ccccc3F)c2)CC1,-5% (active)
14,CCC1CCCCN1Cc1cn2c(-c3ccc(Br)cc3)nnc2s1 (stereo unspecified),80% (inactive)
15,Cc1ccc(Nc2c(-c3ccc(N4CCOCC4)cc3)nc3ncccn23)c(C)c1,80% (inactive)
16,CCOC(=O)CN(Cc1ccccc1)C(C(=O)NC1CCCCC1)c1ccccc1 (stereo unspecified),-1% (active)
17,Cc1ccc2nc(-c3cc(NC(=O)COc4ccc(C)c(C)c4)ccc3Cl)oc2c1,30% (active)
18,CC(C)(C)C1CCc2c(sc(NC(=O)Cn3nnc(-c4ccccc4F)n3)c2C#N)C1 (stereo unspecified),66% (inactive)
19,COc1ccc(-c2nc(CSCC(=O)NCCc3ccccc3)c(C)o2)cc1,86% (inactive)
20,CCCCNc1oc(-c2ccc(COc3ccccc3C)o2)nc1C#N,112% (inactive)
21,Cc1ccc(S(=O)(=O)NCC(c2ccc(N(C)C)cc2)N2CCOCC2)cc1 (stereo unspecified),57% (inactive)
22,CC(C)Cn1c(C2CC(=O)N(c3ccccc3Cl)C2)nc2ccccc21 (stereo unspecified),101% (inactive)
23,Cc1cc(=O)n(Cc2cccc(Cl)c2)c2c1c(C)nn2C,102% (inactive)

row,SMILES,survival
1,CN(C)c1ccc(CNC(=O)CCCn2ccc3cc(S(=O)(=O)N4CCCC4)ccc32)cc1,8% (active)
2,COc1ccccc1NC(=O)CN1C(=O)C(C)(C)c2ccccc21,85% (inactive)
3,Cc1cc(C)cc(NS(=O)(=O)c2cc3[nH]c(=O)c(=O)[nH]c3cc2C)c1,87% (inactive)
4,O=C1SC(Nc2ccc(Cl)cc2)C(=O)N1Cc1ccccc1 (stereo unspecified),107% (inactive)
5,CCC1CCCCN1C(=O)Cn1c(=O)n(-c2ccccc2C(F)(F)F)c(=O)c2c(C)c(C(=O)N(C)C)sc21 (stereo unspecified),80% (inactive)
6,CC(=O)N1c2ccccc2C(=O)C1N1CCN(c2ccccc2F)CC1 (stereo unspecified),90% (inactive)
7,CCCCOC(=O)c1ccc(Nc2nc3ccccc3c3nnc(C)n23)cc1,25% (active)
8,Cc1cccc(CNC(=O)c2ccc(C)c(-n3c(C)nc4cccnc43)c2)c1,67% (inactive)
9,O=C(O)CCc1nnc2cnc3ccccc3n12,171% (inactive)
10,Cc1ccc(NC(=O)CSc2ncc(-c3ccccc3)[nH]2)cc1,51% (inactive)
11,COc1cccc(-n2c(=O)c3c(C)c(C(=O)N(C)C)sc3n(Cc3cccc(C)c3)c2=O)c1,37% (active)
12,COC(=O)CSc1nnc2n(-c3ccccc3)c(=O)c3c4c(sc3n12)COC(C(C)C)C4 (stereo unspecified),123% (inactive)
13,CCOc1ccc(OCCOCCn2c(-c3ccc(Cl)cc3)nc3ccccc3c2=O)cc1,26% (active)
14,Cc1ccc(CNC(=O)CSc2nc3ccsc3c(=O)n2-c2ccc(C(=O)O)cc2)cc1,95% (inactive)
15,COc1ccc(NS(=O)(=O)c2ccc3[nH]c(=O)ccc3c2)cc1OC,98% (inactive)
16,COc1cc(/C=C/c2nc(C#N)c(NCCc3ccccc3)o2)cc(OC)c1OC,49% (inactive)
17,CCCCCCn1c(/C=C/c2ccccc2)nc2ccccc21,1% (active)
18,CC(CNC(=O)CCCn1c(=O)c2cccn2c2cccnc21)c1ccccc1 (stereo unspecified),95% (inactive)
19,CC(=O)c1cccc(NC(=O)Cn2c(SCC(=O)Nc3ccc(F)cc3)nc3ccccc32)c1,20% (active)
20,O=c1ccn2c(n1)OC1C(O)C(CO)OC12 (stereo unspecified),83% (inactive)
21,CCOC(=O)C1CCCN(C(=O)c2cc3c(=O)[nH]c4ccc(C)cc4c3s2)C1 (stereo unspecified),51% (inactive)
22,CC(=O)Nc1nonc1-c1nnc(SCc2ccccc2C)n1C,42% (active)
23,Cc1ccc(-c2nsc(NC(=O)c3oc4cc(C)c(Cl)cc4c3C)n2)cc1,74% (inactive)

row,SMILES,survival
1,O=C(CNC(=O)c1ccc(F)cc1)OCc1cc(=O)n2nc(C3CC3)sc2n1,81% (inactive)
2,Cc1cccc(NC(=O)c2ccc(F)c(S(=O)(=O)N3CCC4(CC3)OCCO4)c2)c1,72% (inactive)
3,Cc1cccc(NC(=O)c2sc3nc4n(c(=O)c3c2C)N=C(c2ccc(F)cc2)CS4)c1C,99% (inactive)
4,CCc1nn(Cc2c(C)cc(C)cc2C)c(=O)c2cc3cc(C)ccc3n12,88% (inactive)
5,Cc1cc(C)c(S(=O)(=O)NCC(c2ccco2)S(=O)(=O)c2ccccc2)c(C)c1 (stereo unspecified),99% (inactive)
6,Cc1cccc(N(CC(=O)NCCSCc2cccc(Cl)c2)S(=O)(=O)c2ccccc2)c1C,57% (inactive)
7,Cc1ccc(Nc2nc3ccc(C(=O)c4ccccc4)cc3n3c(C)nnc23)c(C)c1,105% (inactive)
8,CCn1c(=O)cc(OCC(=O)N2CCN(c3ccc(OC)cc3)CC2)c2ccccc21,71% (inactive)
9,CCOC(=O)c1c(C)oc2ncnc(Nc3cc(C)cc(C)c3)c12,94% (inactive)
10,COc1cc2c(=O)c(C(=O)c3ccc(C)c(C)c3)cn(Cc3ccccc3)c2cc1OC,79% (inactive)
11,O=C(Nc1ccc(F)c(F)c1)c1cc(S(=O)(=O)NC2CCCC2)ccc1F,118% (inactive)
12,CCOc1ccc(S(=O)(=O)Nc2ccc3oc4c(c3c2)CC(C)CC4)cc1 (stereo unspecified),44% (inactive)
13,CC(=O)c1cccc(NC(=O)Cn2ccn3nc(-c4ccccc4)cc3c2=O)c1,83% (inactive)
14,CCOc1ccc(NC(=O)Cn2cc(S(=O)(=O)N3CCN(c4ccccc4F)CC3)c3ccccc3c2=O)cc1,89% (inactive)
15,CCOc1ccc(CCNC(=O)c2cc3c(=O)oc4ccc(C)cc4c3s2)cc1OCC,67% (inactive)
16,Cc1ccc(-n2ncc(C(=O)NCCN3CCC(Cc4ccccc4)CC3)c2C2CCN(C(=O)OC(C)(C)C)CC2)cc1,98% (inactive)
17,O=C(O)CC(NC(=O)Cc1ccccc1)c1ccccc1 (stereo unspecified),99% (inactive)
18,O=S(=O)(Nc1ccc(O)c(Sc2nc3ccccc3s2)c1)c1cc(Cl)ccc1Cl,-8% (active)
19,CCc1ccc(S(=O)(=O)c2nnn3c2nc(N2CCC(C(N)=O)CC2)c2cc(Cl)ccc23)cc1,69% (inactive)
20,CCCCNc1nc2c(-c3cccc(Br)c3)nnn2c2ccccc12,101% (inactive)
21,CC(C)(C)c1ccc(C(=O)Nc2ccccc2C(=O)OCc2cc(=O)n3ccsc3n2)cc1,73% (inactive)
22,CCOC(=O)c1ccc(NC(=O)CSc2nccn2Cc2ccc(OC)cc2)cc1,79% (inactive)
